# Assay results reported in ChEMBL document CHEMBL1201862, “PubChem BioAssay data set” (2004).
# The whole screen tested about 400,000 compounds, of which about 2,100 (0.53%) were called active. Roughly 14% stayed inconclusive and do not appear here. This is one part of a sample in which actives are shown more often than they occur. The rule behind the calls is not given here.
# Molecular target: Ataxin-2 (Homo sapiens) (UniProt Q99700)
# Assay: qHTS for Inhibitors of ATXN expression.
# Assay type: functional
# Chain of Ataxin-2 (Homo sapiens) (Q99700 whole entry): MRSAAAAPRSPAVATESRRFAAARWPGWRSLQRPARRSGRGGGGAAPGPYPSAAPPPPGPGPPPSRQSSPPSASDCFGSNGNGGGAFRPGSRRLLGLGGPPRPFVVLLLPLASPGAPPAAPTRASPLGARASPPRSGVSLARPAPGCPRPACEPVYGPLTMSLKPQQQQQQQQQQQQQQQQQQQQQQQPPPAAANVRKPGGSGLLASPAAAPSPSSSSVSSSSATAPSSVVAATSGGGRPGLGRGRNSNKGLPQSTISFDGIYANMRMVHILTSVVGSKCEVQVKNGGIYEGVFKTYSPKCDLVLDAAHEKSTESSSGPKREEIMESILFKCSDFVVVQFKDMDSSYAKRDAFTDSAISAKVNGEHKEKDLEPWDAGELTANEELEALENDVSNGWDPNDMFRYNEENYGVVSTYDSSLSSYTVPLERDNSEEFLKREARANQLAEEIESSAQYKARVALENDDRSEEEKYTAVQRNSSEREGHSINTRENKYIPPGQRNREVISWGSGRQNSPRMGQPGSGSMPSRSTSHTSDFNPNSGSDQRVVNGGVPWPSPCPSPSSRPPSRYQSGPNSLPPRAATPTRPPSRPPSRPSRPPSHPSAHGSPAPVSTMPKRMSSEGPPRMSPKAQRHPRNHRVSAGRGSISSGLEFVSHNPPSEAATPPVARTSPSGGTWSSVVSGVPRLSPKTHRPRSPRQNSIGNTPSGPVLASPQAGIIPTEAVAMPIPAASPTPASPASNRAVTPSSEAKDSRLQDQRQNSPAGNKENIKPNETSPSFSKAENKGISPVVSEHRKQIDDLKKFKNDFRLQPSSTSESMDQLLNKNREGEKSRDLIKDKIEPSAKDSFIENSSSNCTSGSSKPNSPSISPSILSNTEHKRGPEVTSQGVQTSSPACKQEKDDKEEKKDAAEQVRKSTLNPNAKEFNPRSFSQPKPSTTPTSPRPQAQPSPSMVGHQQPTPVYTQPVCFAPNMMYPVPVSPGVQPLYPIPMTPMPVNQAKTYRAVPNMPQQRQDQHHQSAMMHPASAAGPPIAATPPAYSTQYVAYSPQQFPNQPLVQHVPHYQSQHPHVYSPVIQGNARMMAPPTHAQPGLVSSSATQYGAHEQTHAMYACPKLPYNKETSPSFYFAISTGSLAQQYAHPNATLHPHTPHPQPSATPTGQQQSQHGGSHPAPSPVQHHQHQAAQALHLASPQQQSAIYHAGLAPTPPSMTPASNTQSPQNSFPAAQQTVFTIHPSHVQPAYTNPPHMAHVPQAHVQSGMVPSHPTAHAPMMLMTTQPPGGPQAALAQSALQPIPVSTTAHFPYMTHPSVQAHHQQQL
row,Compound,Potency
1,CCCCCc1c2c(cc(O)c1C(=O)O)OC(=O)c1c(cc(OC)cc1C(=O)CCCC)O2,21.2 µM (active)
2,Cc1cc(/C=N/NC(=O)Cn2c3ccccc3c(=O)c3ccccc32)c(C)n1-c1ccccc1,inactive
3,CCN1C=C(C(=O)OC)C(c2cccc(C)c2)C(C(=O)OC)=C1,inactive
4,Brc1ccc(C2=CC(c3ccco3)n3nnnc3N2)cc1 (centres undefined),inactive
5,Cc1nn(Cc2ccccc2)c(C)c1C(=O)N1CCN(S(=O)(=O)/C=C/c2ccccc2)CC1,inactive
6,Cc1ccc(S(=O)(=O)N2CCOCC2)cc1NC(=O)COC(=O)CNC(=O)c1ccc(C(C)(C)C)cc1,inactive
7,CCOC(=O)c1c(NC(=O)c2ccc(S(=O)(=O)N(CC(C)C)CC(C)C)cc2)sc2c1CCN(CC)C2,inactive
8,CCOC(CN=c1nc(N(C)C)ss1)OCC,29.9 µM (active)
9,CCOCCCn1c(=N)c(C(=O)NC2CCCCC2)cc2c(=O)n3ccccc3nc21,inactive
10,CC1(C(=O)NNC(=O)c2ccc(=O)oc2)CC1Br (centres undefined),inactive
11,Cc1cccn2c(=O)c3cc(S(=O)(=O)c4ccccc4)c(=N)n(Cc4ccco4)c3nc12,inactive
12,O=C(Cc1csc(Nc2nc(S)nc3ccccc23)n1)NCCCN1CCN(c2ccccc2F)CC1,inactive
13,COc1ccccc1[C@@H]1C(c2ccc(F)cc2)=NN(c2ccccc2)[C@H]1C(=O)N1CCOC1=O,inactive
14,CC(=O)Nc1cc(-c2cccc(NS(C)(=O)=O)c2)cn2c(-c3cccc(C(F)(F)F)c3)cnc12,35.5 µM (active)
15,COCCCNC(=O)C[S+]([O-])Cc1nc(-c2ccccc2C)oc1C (centres undefined),inactive
16,CN(C)c1ccc(/C=C/c2ccc3ccccc3n2)cc1,inactive
17,CC(=O)/C(C#N)=C1\NC(=O)C(Cc2ccccc2C)S1 (centres undefined),inactive
18,CSC1=NCCN1S(=O)(=O)c1ccc(F)cc1,inactive
19,NN=C(S)NCCc1ccccc1,inactive
20,O=C(Cn1cc(/C=C\[N+](=O)[O-])c2ccccc21)Nc1ccccc1,35.5 µM (active)
21,CCOc1ccc(CCNC(=O)CSCc2ccc(C)cc2)cc1OCC,inactive
22,O=[N+]([O-])c1ccc(Nc2ccccc2)c2nonc12,25.1 µM (active)
23,COc1ccc2oc(=O)c(C(=O)N3CCN(C(=O)c4ccco4)CC3)cc2c1,inactive
24,CC(C)=CCc1cc([C@@H]2COc3c(ccc4c3C=CC(C)(C)O4)C2)c(O)cc1O,35.5 µM (active)
25,COc1cccc2c1cc1c(=O)n(CC(=O)NCCCN3CCN(C)CC3)nc(C)n12,inactive

row,Compound,Potency
1,CC(C)(CNC(=O)c1ccc(S(=O)(=O)Nc2cccc(C(F)(F)F)c2)cc1)N1CCOCC1,inactive
2,Cc1cc(OCC(=O)OCC(=O)NCC2CCCO2)ccc1Cl (centres undefined),inactive
3,CCN(CC(=O)Nc1ccccc1OC)C(=O)c1ccccc1Sc1ccccc1C#N,inactive
4,CCCSc1ccc(-c2nn(-c3ccccc3)cc2/C=C(/C#N)C(=O)NCCCOC)cc1,inactive
5,Cc1ccc(-n2c3nc(=O)n(C)c(=O)c-3cc3ccccc32)cc1,inactive
6,CC[C@@H](C)[C@H](CN[C@H](CNC)C(C)C)NC[C@@H](C)c1ccc(CC(C)C)cc1,22.4 µM (active)
7,O=C1OCCN1C(=O)[C@H]1[C@H](c2ccc(Cl)cc2)C(c2ccccc2)=NN1c1ccccc1,inactive
8,CC(C)(C)OC(=O)[C@H](Cc1ccccc1)NC(=O)c1[nH]cnc1C(=O)Nc1ccc(Cl)cc1,39.8 µM (active)
9,O=[N+]([O-])c1ccc(Nc2nc(N3CCOCC3)nc(N3CCOCC3)n2)cc1,inactive
10,COc1ccc(CNCCC2(C(C)C)CCOC(C)(C)C2)cc1 (centres undefined),inactive
11,C=C(C)COc1ccc(-c2n[nH]cc2-c2ccc(OC)c(OC)c2)c(O)c1,44.7 µM (active)
12,COc1ccc(S(=O)(=O)N(C)C[C@H]2Oc3c(NC(=O)Nc4ccc(C(F)(F)F)cc4)cccc3C(=O)N([C@H](C)CO)C[C@@H]2C)cc1,22.4 µM (active)
13,CCn1c2ccccc2c2cc(CN3CCOc4ccc(C(O)c5cccnc5)cc4C3)ccc21 (centres undefined),31.6 µM (active)
14,Cc1ccc(C(=O)NCCc2ccccc2)cc1N1CCCC1=O,inactive
15,Cc1c(C(=O)c2no[n+]([O-])c2C(=O)c2cnn(C)c2C)cnn1C,39.8 µM (active)
16,CC(=O)c1ccccc1NC(=O)c1cc(S(=O)(=O)N2CCOCC2)ccc1N1CCCC1,inactive
17,COc1ccc(C2=CC(c3ccc(N(C)C)cc3)n3nnnc3N2)cc1 (centres undefined),inactive
18,CC(C)c1cccc(C(C)C)c1N=C(S)Nc1cccc(Cl)c1,inactive
19,Cc1csc(NC(=O)c2cc3c(s2)-c2ccccc2OC3)n1,inactive
20,Cc1cc(NC(=O)CSc2cn(C)c3ccccc23)no1,inactive
21,CCOc1cccc(CN2CCCC(C(=O)c3cccc(C(F)(F)F)c3)C2)c1O (centres undefined),inactive
22,COC(=O)CCNC(=O)c1ccc2nc(Cc3ccc(OC)cc3)oc2c1,inactive
23,O=S(=O)(CC(CN1CCCCC1)N1CCCCC1)c1ccccc1 (centres undefined),31.6 µM (active)
24,CCOc1cc(Br)c(/C=C2/C(=O)N(C)C(=S)N2CC(=O)OC)cc1OC,inactive
